# Experimental data reported in the supplement of paper PMC8728848.
# The full list was thinned out, with the strongest signals kept by preference.
# Legend:
# Assay in all cases: glycan array binding signal (z-score within array); higher = stronger binding
# Details in all cases: glycan notation: IUPAC condensed, linker removed
# [1] = biological target: Fuc(a1-2)Gal(b1-3)[Fuc(a1-4)]GlcNAc(b1-2)Man(a1-3)[Fuc(a1-2)Gal(b1-3)[Fuc(a1-4)]GlcNAc(b1-2)Man(a1-3)]Man(b1-4)GlcNAc(b1-4)GlcNAc
# Procedure, shortened: (§1)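 Glycan array data were curated from 3228 arrays in the Consortium for Functional Glycomics database and kept only where the protein sequence was available. Glycan names were converted to IUPAC-condensed notation, and columns mapping to the same glycan were averaged. The binding signal is a within-array Z-score, averaged across arrays of the same protein sequence at different concentrations or buffers and across linkers. Negative Z-scores can be read as non-binding.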
# [2] = biological target: Fuc(a1-2)Gal(b1-4)Fuc(a1-3)]GlcNAc(b1-2)Man(a1-3)[Fuc(a1-2)Gal(b1-4)[Fuc(a1-3)]GlcNAc(b1-2)Man(a1-6)]Man(b1-4)GlcNAc(b1-4)GlcNAc
# Procedure, shortened: as §1
# [3] = biological target: Fuc(a1-2)Gal(b1-4)GlcNAc(b1-2)Man(a1-3)[Fuc(a1-2)Gal(b1-4)GlcNAc(b1-2)Man(a1-6)]Man(b1-4)GlcNAc(b1-4)[Fuc(a1-6)]GlcNAc
# Procedure, shortened: as §1
# [4] = biological target: Fuc(a1-2)Gal(b1-4)[Fuc(a1-3)]GlcNAc
# Procedure, shortened: as §1
# [5] = biological target: Fuc(a1-2)Gal(b1-4)[Fuc(a1-3)]GlcNAc(b1-2)Man(a1-3)[Fuc(a1-2)Gal(b1-4)[Fuc(a1-3)]GlcNAc(b1-2)Man(a1-6)]Man(b1-4)GlcNAc(b1-4)GlcNAc
# Procedure, shortened: as §1
# [6] = biological target: Fuc(a1-2)[GalNAc(a1-3)]Gal(b1-3)GalNAc(a1-3)[Fuc(a1-2)]Gal(b1-4)GlcNAc
# Procedure, shortened: as §1
# [7] = biological target: Fuc(a1-2)[GalNAc(a1-3)]Gal(b1-3)GalNAc(b1-3)Gal(a1-4)Gal(b1-4)Glc
# Procedure, shortened: as §1
# [8] = biological target: Fuc(a1-2)[GalNAc(a1-3)]Gal(b1-4)GlcNAc(b1-3)Gal(b1-4)GlcNAc
# Procedure, shortened: as §1
# [9] = biological target: Fuc(a1-2)[GalNAc(a1-3)]Gal(b1-4)GlcNAc(b1-3)Gal(b1-4)GlcNAc(b1-3)Gal(b1-4)GlcNAc
# Procedure, shortened: as §1
# [10] = biological target: Fuc(a1-2)[GalNAc(a1-3)]Gal(b1-4)GlcNAc(b1-6)GalNAc
# Procedure, shortened: as §1
# [11] = biological target: Fuc(a1-2)[GalNAc(a1-4)]Gal(b1-4)GlcNAc
# Procedure, shortened: as §1
# [12] = biological target: Fuc(a1-3)[Gal(b1-4)]GlcNAc(b1-4)Gal(b1-4)[Fuc(a1-3)]GlcNAc(b1-4)Gal(b1-4)[Fuc(a1-3)]GlcNAc
# Procedure, shortened: as §1
# [13] = biological target: Fuc(a1-3)[Gal(b1-4)]GlcNAc(b1-6)[Gal(b1-3)GlcNAc(b1-3)]Gal(b1-4)Glc
# Procedure, shortened: as §1
# [14] = biological target: Gal(a1-3)Gal(b1-4)Glc
# Procedure, shortened: as §1
# [15] = biological target: Gal(b1-2)Gal
# Procedure, shortened: as §1
# [16] = biological target: Gal(b1-3)Gal(b1-4)GlcNAc(b1-2)Man(a1-3)[Gal(b1-3)Gal(b1-4)GlcNAc(b1-2)Man(a1-6)]Man(b1-4)GlcNAc(b1-4)GlcNAc
# Procedure, shortened: as §1
# [17] = biological target: Gal(b1-3)GlcNAc(b1-2)Man
# Procedure, shortened: as §1
# [18] = biological target: Gal(b1-3)GlcNAc(b1-3)Gal(b1-4)GlcNAc(b1-6)[Gal(b1-3)GlcNAc(b1-3)]Gal(b1-4)Glc
# Procedure, shortened: as §1
# [19] = biological target: Gal(b1-3)[Fuc(a1-4)]GlcNAc(b1-2)Man(a1-3)[Gal(b1-3)[Fuc(a1-4)]GlcNAc(b1-2)Man(a1-6)]Man(b1-4)GlcNAc(b1-4)[Fuc(a1-6)]GlcNAc
# Procedure, shortened: as §1
# [20] = biological target: Gal(b1-3)[GlcNAc(b1-6)]GalNAc
# Procedure, shortened: as §1
# [21] = biological target: Gal(b1-3)[Neu5Ac(b2-6)]GalNAc
# Procedure, shortened: as §1
# [22] = biological target: Gal(b1-4)GlcNAc(b1-2)Man(a1-6)[GlcNAc(b1-2)Man(a1-3)]Man(b1-4)GlcNAc(b1-4)GlcNAc
# Procedure, shortened: as §1
# [23] = biological target: Gal(b1-4)GlcNAc(b1-2)[Gal(b1-4)GlcNAc(b1-6)]Man(a1-6)[GlcNAc(b1-4)][Gal(b1-4)GlcNAc(b1-2)[Gal(b1-4)GlcNAc(b1-4)]Man(a1-3)]Man(b1-4)GlcNAc(b1-4)[Fuc(a1-6)]GlcNAc
# Procedure, shortened: as §1
# [24] = biological target: Gal(b1-4)GlcNAc(b1-3)Gal(b1-4)GlcNAc(b1-3)Gal(b1-4)GlcNAc(b1-2)[Gal(b1-4)GlcNAc(b1-3)Gal(b1-4)GlcNAc(b1-3)Gal(b1-4)GlcNAc(b1-6)]Man(a1-6)[Gal(b1-4)GlcNAc(b1-3)Gal(b1-4)GlcNAc(b1-3)Gal(b1-4)GlcNAc(b1-2)Man(a1-3)]Man(b1-4)GlcNAc(b1-4)[Fuc(a1-6)]GlcNAc
# Procedure, shortened: as §1
# [25] = biological target: Gal(b1-4)GlcNAc(b1-3)Gal(b1-4)GlcNAc(b1-3)Gal(b1-4)GlcNAc(b1-3)Gal(b1-4)GlcNAc(b1-3)Gal(b1-4)GlcNAc(b1-2)Man(a1-3)[Gal(b1-4)GlcNAc(b1-3)Gal(b1-4)GlcNAc(b1-3)Gal(b1-4)GlcNAc(b1-3)Gal(b1-4)GlcNAc(b1-3)Gal(b1-4)GlcNAc(b1-2)Man(a1-6)]Man(b1-4)GlcNAc(b1-4)[Fuc(a1-6)]GlcNAc
# Procedure, shortened: as §1
# [26] = biological target: Gal3S6S(b1-4)GlcNAc
# Procedure, shortened: as §1
# [27] = biological target: Gal4S(b1-4)GlcNAc
# Procedure, shortened: as §1
# [28] = biological target: Gal6S(b1-3)GlcNAc6S
# Procedure, shortened: as §1
binder,measurement,setting,value
"HPA (Helix pomatia), Q575S3 (protein) MWAHLTGLLLICALSLSAAQRAQTGEIDCGSDSSWPKDPSDNPNRDNTREIVKHVTFSPQFCREPKVILSVTTLDAEHTKNLRYEARLKSVSPSGLSASCYSWHDGTIYRMKLSWLAVED",glycan array binding signal (z-score),[1],-0.229
same,glycan array binding signal (z-score),[2],-0.186
same,glycan array binding signal (z-score),[3],-0.229
same,glycan array binding signal (z-score),[4],-0.264
same,glycan array binding signal (z-score),[5],-0.221
same,glycan array binding signal (z-score),[6],4.9
same,glycan array binding signal (z-score),[7],4.46
same,glycan array binding signal (z-score),[8],4.44
same,glycan array binding signal (z-score),[9],4.28
same,glycan array binding signal (z-score),[10],2.54
same,glycan array binding signal (z-score),[11],5.52
same,glycan array binding signal (z-score),[12],-0.271
same,glycan array binding signal (z-score),[13],-0.251
same,glycan array binding signal (z-score),[14],-0.261
same,glycan array binding signal (z-score),[15],-0.259
same,glycan array binding signal (z-score),[16],-0.266
same,glycan array binding signal (z-score),[17],0.558
same,glycan array binding signal (z-score),[18],-0.246
same,glycan array binding signal (z-score),[19],-0.227
same,glycan array binding signal (z-score),[20],-0.265
same,glycan array binding signal (z-score),[21],-0.268
same,glycan array binding signal (z-score),[22],-0.239
same,glycan array binding signal (z-score),[23],-0.252
same,glycan array binding signal (z-score),[24],-0.25
same,glycan array binding signal (z-score),[25],-0.253
same,glycan array binding signal (z-score),[26],-0.266
same,glycan array binding signal (z-score),[27],-0.267
same,glycan array binding signal (z-score),[28],-0.242
